According to PubChem BioAssay (Tox21):
Records with an inconclusive call do not appear. The source made the active and inactive calls. Unless noted, the call rests on the fitted dose curve; in most records, active means well fitted curve in the direction sought with a large enough effect in the repeat runs; inconclusive means weak or mixed curves; inactive means no such curve, though single readings can be large; an effect the other way counts as inactive or inconclusive.

Assays:
[1] = A CellTox Green Cytotoxicity Assay to monitor cytotoxicity in HEK293 cells - 32 hour (AID 1224881); further: nearly all actives have a fitted effect of over 40% in size
In short: (§1)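 Dead-cell fluorescence measured kinetically: asymmetric cyanine dye, HEK293, 600 cells/well, 5 h settle, 23 nL cpd/DMSO, 37 C, reads 0–40 h every 8 h.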

[2] = A CellTox Green Cytotoxicity Assay to monitor cytotoxicity in HepG2 cells - 0 hour (AID 1224882); further: nearly all actives have a fitted effect of over 35% in size
In short: (§2)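 First, HepG2 cells (600/well) mixed with reagent were plated; second, after 5 h at 37 C they received compounds via pintool; third, fluorescence was measured at 0 h through 40 h at 8 h intervals.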

[3] = A CellTox Green Cytotoxicity Assay to monitor cytotoxicity in HepG2 cells - 32 hour (AID 1224883); further: nearly all actives have a fitted effect of over 50% in size
In short: as §2

[4] = A CellTox Green Cytotoxicity Assay to monitor cytotoxicity in HEK293 cells - 8 hour (AID 1224884); further: nearly all actives have a fitted effect of over 35% in size
In short: as §1

[5] = qHTS RealTime-Glo MT Cell Viability Assay in HepG2 cells - 16 hour (AID 1224885); further: nearly all actives have a fitted effect of over 50% in size
In short: (§3)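 HepG2 suspension premixed with RealTime-Glo reagents is plated at 600 cells per well and left 5 h at 37 C/5% CO2. Compounds in DMSO then go in, and bioluminescence reflecting viable cell number is recorded over 40 h.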

[6] = qHTS RealTime-Glo MT Cell Viability Assay in HEK293 cells - 24 hour (AID 1224886); further: top concentration of the series differs between compounds; nearly all actives have a fitted effect of over 50% in size
In short: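 Reads taken at 0, 8, 16, 24, 32 and 40 h from the same wells. HEK293 cells (600/well) carried RealTime-Glo reagents from seeding, with compound added after a 5 h settle at 37 C.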

[7] = qHTS RealTime-Glo MT Cell Viability Assay in HEK293 cells - 8 hour (AID 1224887); further: top concentration of the series differs between compounds; nearly all actives have a fitted effect of over 50% in size
In short: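 600 HEK293 cells per well, dispensed already mixed with RealTime-Glo MT reagents. Compound dosing came 5 h later. The same wells were read for luminescence at 0, 8, 16, 24, 32 and 40 h of exposure at 37 C.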

[8] = A CellTox Green Cytotoxicity Assay to monitor cytotoxicity in HEK293 cells - 16 hour (AID 1224888); further: nearly all actives have a fitted effect of over 35% in size
In short: as §1

[9] = qHTS RealTime-Glo MT Cell Viability Assay in HepG2 cells - 0 hour (AID 1224889); further: nearly all actives have a fitted effect of over 50% in size
In short: as §3

[10] = A CellTox Green Cytotoxicity Assay to monitor cytotoxicity in HepG2 cells - 8 hour (AID 1224890); further: nearly all actives have a fitted effect of over 45% in size
In short: as §2

[11] = qHTS assay to identify small molecule antagonists of the estrogen receptor alpha (ER-alpha) signaling pathway using the BG1 cell line in the presence of 0.1 nM 17-beta-estradiol - cell viability counter screen (AID 1259241); further: nearly all actives have a fitted effect of over 40% in size
In short: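 Following 5 days in phenol red-free medium with charcoal-stripped serum, VM7Luc4E2 cells received test compounds alongside 0.1 nM 17beta-estradiol (final) at 37C for 22 hr. Live cells were then quantified via protease-substrate fluorescence.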

[12] = qHTS assay to identify small molecule antagonists of the androgen receptor (AR) signaling pathway using the MDA cell line in the presence of 0.5 nM R1881 - cell viability counter screen (AID 1259242); further: nearly all actives have a fitted effect of over 45% in size
In short: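 qHTS format. MDA-kb2 (MMTV-luc, AR/GR responsive) + cpd + 0.5 nM R1881 final, 16 hr 37C/0% CO2 → CellTiter-Fluor 30 min → fluorescence intensity.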

[13] = biological target: Androgen receptor (Homo sapiens) (UniProt P10275); assay: qHTS assay to identify small molecule antagonists of the androgen receptor (AR) signaling pathway using the MDA cell line in the presence of 0.5 nM R1881 (AID 1259243); further: nearly all actives have a fitted effect of over 50% in size
Androgen receptor (Homo sapiens), sequence (P10275 whole entry, looked up): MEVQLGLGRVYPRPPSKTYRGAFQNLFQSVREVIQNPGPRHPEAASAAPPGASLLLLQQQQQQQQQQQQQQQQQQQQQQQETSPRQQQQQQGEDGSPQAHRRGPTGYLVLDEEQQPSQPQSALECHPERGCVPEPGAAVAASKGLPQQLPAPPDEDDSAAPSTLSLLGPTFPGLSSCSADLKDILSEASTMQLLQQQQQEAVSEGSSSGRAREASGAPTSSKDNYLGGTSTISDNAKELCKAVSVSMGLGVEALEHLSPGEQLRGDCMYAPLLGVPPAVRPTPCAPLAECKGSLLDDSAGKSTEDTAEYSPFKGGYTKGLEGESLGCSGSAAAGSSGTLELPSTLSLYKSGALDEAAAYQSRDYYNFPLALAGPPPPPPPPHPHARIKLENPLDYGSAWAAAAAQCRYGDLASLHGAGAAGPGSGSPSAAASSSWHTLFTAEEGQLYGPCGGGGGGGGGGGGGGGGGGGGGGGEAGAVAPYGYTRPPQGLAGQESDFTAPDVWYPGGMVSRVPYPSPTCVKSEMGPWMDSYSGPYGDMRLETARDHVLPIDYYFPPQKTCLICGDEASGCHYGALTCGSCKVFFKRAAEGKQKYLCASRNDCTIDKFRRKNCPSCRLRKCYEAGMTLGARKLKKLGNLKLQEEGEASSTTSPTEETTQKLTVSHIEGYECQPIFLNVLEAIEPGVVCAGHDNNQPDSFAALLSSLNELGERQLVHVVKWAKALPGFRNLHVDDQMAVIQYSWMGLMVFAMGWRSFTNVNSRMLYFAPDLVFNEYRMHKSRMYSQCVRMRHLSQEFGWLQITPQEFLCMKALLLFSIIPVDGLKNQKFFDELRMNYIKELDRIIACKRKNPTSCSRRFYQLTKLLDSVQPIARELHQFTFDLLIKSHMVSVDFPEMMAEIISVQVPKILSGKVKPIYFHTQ
In short: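 Antagonist mode quantitative HTS in MDA-kb2 MMTV-luciferase cells, agonist R1881 at 0.5 nM final, 16 hr exposure at 37C and 0% CO2, luminescent detection.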

[14] = qHTS assay to identify small molecule phospholipidosis (PLD) inducers (AID 1259344; active means well fitted curve in the direction sought with a large enough effect; an effect the other way counts as inactive or inconclusive)
In short: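 Accumulated phospholipid, stained red by LipidTOX during 24 h compound treatment of HepG2 cells at 37 C, is quantified from images as pit number and intensity, normalised per cell using Hoechst-stained nuclei.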

[15] = qHTS assay to identify small molecule HDAC inhibitors (AID 1259364);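 further: wild-type HCT-116 cells with endogenous class I/II HDAC activity; top concentration of the series differs between compounds; nearly all actives have a fitted effect of over 45% in size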
In short: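 Quantitative high-throughput format: overnight-seeded HCT-116 cells got compounds for 2 hr at 37C; HDAC-Glo I/II reagent added, 30 min RT, luminescence measured.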

[16] = qHTS assay to identify small molecule HDAC inhibitors - cell viability counter screen (AID 1259365)
In short: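 HCT-116 wild-type, overnight attachment; 2hr drug exposure, 37C; CellTiter-Glo luminescent ATP readout after 30min RT.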

[17] = qHTS assay to identify small molecule agonists of the sonic hedgehog signaling (Shh) pathway - cell viability counter screen (AID 1259366); further: nearly all actives have a fitted effect of over 50% in size
In short: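 Compounds in DMSO were pin-transferred onto 3T3 Gli1-Luc cells that had settled 4hr; plates then stood 24hr at 37C and 5% CO2. One hour before the end, CellTiter-Fluor was added and fluorescence recorded.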

[18] = qHTS assay to identify small molecule antagonists of the sonic hedgehog signaling (Shh) pathway - cell viability counter screen (AID 1259367); further: nearly all actives have a fitted effect of over 55% in size
In short: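 CellTiter-Fluor signal in conditioned medium-stimulated 3T3 Gli1-Luc cells, 23 hr compound exposure, 37C.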

[19] = qHTS assay to identify small molecule agonists of the sonic hedgehog signaling (Shh) pathway (AID 1259368; calls by dose curve;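 further: NIH/3T3-derived 3T3Gli1-Luc cells carrying a stable Gli1-driven firefly luciferase reporter; series mostly up to about 92 µM; nearly all actives have a fitted effect of over 15% in size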)
In short: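 Quantitative high-throughput format using a Gli1-driven firefly luciferase reporter line derived from NIH/3T3 cells. After a 24 hr compound treatment at 37 C and 5% CO2, luminescence reported Gli1 response element activity.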

[20] = biological target: Estrogen receptor (Homo sapiens) (UniProt P03372); assay: qHTS assay to identify small molecule antagonists of the estrogen receptor alpha (ER-alpha) signaling pathway using the BG1 cell line in the presence of 0.1 nM 17-beta-estradiol (AID 1259244); further: nearly all actives have a fitted effect of over 50% in size
Estrogen receptor (Homo sapiens), sequence (P03372 whole entry, looked up): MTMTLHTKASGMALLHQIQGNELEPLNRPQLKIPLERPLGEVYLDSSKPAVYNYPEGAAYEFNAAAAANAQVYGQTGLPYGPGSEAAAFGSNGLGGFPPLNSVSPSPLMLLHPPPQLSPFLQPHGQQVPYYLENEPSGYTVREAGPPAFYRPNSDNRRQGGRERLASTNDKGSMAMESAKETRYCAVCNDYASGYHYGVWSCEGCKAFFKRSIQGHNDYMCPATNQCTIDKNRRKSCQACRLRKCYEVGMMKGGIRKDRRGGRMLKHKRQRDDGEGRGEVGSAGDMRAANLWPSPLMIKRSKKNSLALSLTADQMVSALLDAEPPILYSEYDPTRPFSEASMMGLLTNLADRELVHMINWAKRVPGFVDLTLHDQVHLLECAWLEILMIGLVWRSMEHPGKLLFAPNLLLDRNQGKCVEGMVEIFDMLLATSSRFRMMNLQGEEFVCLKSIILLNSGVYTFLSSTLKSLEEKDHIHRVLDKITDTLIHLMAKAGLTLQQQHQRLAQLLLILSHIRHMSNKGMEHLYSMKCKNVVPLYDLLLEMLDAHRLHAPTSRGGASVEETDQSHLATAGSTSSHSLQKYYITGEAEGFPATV
In short: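 Reporter is a stably transfected luciferase under four estrogen responsive elements in VM7Luc4E2 cells expressing native full-length ER-alpha; inhibition of 0.1 nM (final) 17beta-estradiol-driven signal over 22 h is read by luminescence.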

Measured: Potency

O=C(O)CCCOc1ccc(Cl)cc1Cl
not listed: [20]
inactive: all other assays above

NP(N)(=O)NC(=O)c1ccc(F)cc1
not listed: [20]
inactive: all other assays above

C=CC(=O)OCC
not listed: [13] | [14]
inactive: all other assays above

COc1ccccc1N1CCNCC1
not listed: [13] | [20]
inactive: all other assays above

CCOC(=O)NC(O)C(Cl)(Cl)Cl (stereo not drawn)
not listed: [13] | [20]
inactive: all other assays above

C=C(C)C(=O)OCCCCOC(=O)C(=C)C
not listed: [13] | [14]
inactive: all other assays above

N#CC(C#N)=C(C#N)C#N
not listed: [13] | [14] | [15] | [17] | [18]
inactive: all other assays above

C[C@]12CC[C@H]3[C@@H](CCC4=CC(=O)CC[C@@H]43)[C@@H]1CC[C@@H]2OC(=O)CCc1ccccc1
not listed: [13] | [20]
inactive: all other assays above
